Compound activity (PubChem BioAssay)
An excerpt weighted towards active compounds, which were near 3.6% of everything screened.
Epigenetic derep: regulators of epigenetic silencing causing reporter derepression in mouse cells | murine LDR cells, GFP reporter derepression, 30 h | Potency, µM (highest dose often 53.9 µM), for the others: top-dose GFP activation, usual class: activators | 0.2% of 280,000 active; further: potency means the concentration at half of the fitted maximal effect; % of control where 0% means no effect; nearly all actives have a fitted effect of over 60% in size
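Murine LDR cells carrying a silenced, genomically integrated CMV-driven GFP reporter were exposed to compound for 30 hours at 37 C. After PBS washes, GFP-positive cells (20–120 um objects) were counted by laser-scanning microplate cytometry.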
IMPase Li inh: membrane-permeable IMPase blocker, potentiated with lithium | CHO-M1 cells, IP1 TR-FRET (IP-One), carbachol + lithium | AID 1457 | Potency, µM (series often up to 59.4 µM), for the others: top-dose activity, negative = IMPase inhibition, actives largely listed as inhibitors | 0.35% of 210,000 active;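 further: IP1 builds up when IMPase is blocked and the TR-FRET signal falls; potency means the concentration at half of the fitted maximal effect; plate controls were basal vehicle for no effect and high inhibitor control for full effect; nearly all actives have a fitted effect of over 50% in size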
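CHO cells stably expressing M1 receptor (2000/well, cultured 16–30 h) treated 30 min at 37C with compound plus low lithium. Cytosolic IP1 by TR-FRET (665/620 ratio and 620 channel) after 10 min lysis; AC50 by Hill fit.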
Sfp inh: blocks B. subtilis Sfp PPTase activity; Q9F4F7; Biochemical Sfp PPTase activity, qHTS; Potency, µM, without a hit: largest response in the series, negative = inhibition, most hits filed as inhibitors; 3.5% of 310,000 active;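 further: the enzyme is Sfp with the accession as filed and its product quenches rhodamine fluorescence; potency means the concentration at half of the fitted maximal effect; 0% = enzyme reaction without inhibitor and -100% = no enzyme wells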
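Compounds were incubated with enzyme (final 15 nM) for 15 min at room temperature before substrate addition started the reaction. Fluorescence at 525 nm excitation, 598 nm emission was recorded immediately and after 30 minutes.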
NPSR antagonist: antagonists of human neuropeptide S receptor cAMP signaling. Potency, µM (top dose mostly 38.3 µM), without a hit: at the top dose activity change, negative = inhibition, hits mostly inhibitors. 1% of 220,000 active. Q6W5P4. CHO-NPSR cells, cAMP TR-FRET, antagonist mode; further: potency means the concentration at half of the fitted maximal effect; on the % scale 0 is the no-effect control and ±100 the full control effect; nearly all actives have a fitted effect of over 50% in size
KAT2A inh: blocks human GCN5L2 histone acetyltransferase; Q92830; GCN5L2 HAT assay, ThioGlo1 CoA-SH fluorescence; Potency, µM (highest dose often 58.9 µM), inactives show at the top dose activity change, negative = inhibition, actives largely listed as inhibitors; 0.21% of 390,000 active; AID 504327; further: potency means the concentration at half of the fitted maximal effect; on the % scale 0 is the no-effect control and ±100 the full control effect
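Titration-based screen in which CoA formation is detected via maleimide probe ThioGlo1 (50uM) turning fluorescent on thiol reaction; substrates H3(1-25) 75uM and acetyl-CoA 70uM, GCN5L2 20nM, 20 min incubation at room temperature.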
JMJD2E inh: inhibitors of human JMJD2E histone demethylase; B2RXH2; JMJD2E catalytic domain, FDH-coupled NADH fluorescence (FDH is formaldehyde dehydrogenase); Potency, µM (top dose mostly 57.1 µM), inactives show at the highest dose activity change, negative = inhibition, hits mostly inhibitors; 1.6% of 230,000 active; AID 2147; active means well fitted inhibition curve with a large enough effect, not every such curve was filed as active; inconclusive means small, poorly fitted or top-dose-only effect, or another doubt; inactive means no such curve, though single readings can be large or run the other way;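 further: potency means the concentration at half of the fitted maximal effect; 0% = wells with enzyme and -100% = buffer wells without enzyme; nearly all actives have a fitted effect of over 50% in size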
Target sequence (B2RXH2 1-337 limits assumed): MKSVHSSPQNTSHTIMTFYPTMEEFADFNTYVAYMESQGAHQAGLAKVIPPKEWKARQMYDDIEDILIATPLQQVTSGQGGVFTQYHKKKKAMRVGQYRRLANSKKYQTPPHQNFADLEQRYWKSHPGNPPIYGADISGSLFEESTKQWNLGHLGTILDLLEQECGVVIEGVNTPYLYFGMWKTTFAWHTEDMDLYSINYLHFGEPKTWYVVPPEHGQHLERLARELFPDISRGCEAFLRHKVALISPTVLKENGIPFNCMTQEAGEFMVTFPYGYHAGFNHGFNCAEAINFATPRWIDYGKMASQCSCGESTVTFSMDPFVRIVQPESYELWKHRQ
Sfp PPTase conf: confirmation of Bacillus subtilis Sfp PPTase inhibitors | shares compounds with Sfp inh | Sfp PPTase enzymatic assay, qHTS titration | Potency, µM (doses to about 114 µM), inactives show at the highest dose activity change, negative = inhibition, actives largely listed as inhibitors | 79% of 380 active;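 further: potency means the concentration at half of the fitted maximal effect; plate controls were uninhibited Sfp reaction for no effect and no enzyme control for full effect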
Target sequence (Q9F4F7 whole entry, looked up): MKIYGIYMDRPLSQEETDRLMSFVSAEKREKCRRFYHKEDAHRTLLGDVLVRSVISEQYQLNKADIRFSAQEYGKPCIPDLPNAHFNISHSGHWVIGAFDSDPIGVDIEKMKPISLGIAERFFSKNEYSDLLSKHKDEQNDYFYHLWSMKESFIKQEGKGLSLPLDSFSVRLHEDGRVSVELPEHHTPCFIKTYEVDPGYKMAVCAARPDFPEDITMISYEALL
Sfp PPTase gel: Inhibits B. subtilis Sfp phosphopantetheinylation | shares compounds with Sfp inh | purified Sfp, gel-based phosphopantetheinylation read-out | Potency, µM, usual class: inhibitors | 20% of 210 active | AID 2707;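 active means potency below 100 µM; inconclusive means dose-dependent response but potency above 100 µM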;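 further: band intensities scaled against SCH202676 control wells before curve fitting; potency is an IC50 for inhibitors of Sfp transfer activity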
Active calls of the source: *; i = inactive; ? = inconclusive; · = no result shown; ! = not confirmed by another sample; [ ] = dose if it differs, or a comment. Unless noted, the call rests on the fitted dose curve; in most records, active means well fitted curve in the direction sought with a large enough effect; inconclusive means small, poorly fitted or top-dose-only effect, or another doubt; inactive means no such curve, though single readings can be large; an effect the other way counts as inactive or inconclusive.

SMILES | Epigenetic derep | IMPase Li inh | Sfp inh | NPSR antagonist | KAT2A inh | JMJD2E inh | Sfp PPTase conf | others
O=[N+]([O-])c1ccc2nc(-c3ccc(Cl)cc3)[nH]c2c1 | 0% | 13% | 0.35µM* | -11% | -4% | 2% | -3% | Sfp PPTase gel=56µM*
COc1ccc(-c2noc(CSc3nc4sc(C)c(C)c4c(=O)n3-c3ccccc3)n2)cc1OC | 0% | 69%[38.3 µM] | ? | 0%[46.1 µM] | -1% | 3% | ·
CCN(CC)c1cc2c(cc1F)c(=O)c(S(=O)(=O)c1cc(C)ccc1C)cn2Cc1ccccc1 | -1% | · | · | · | -5% | · | ·
CCn1ncc(C2=NOC(C(=O)NCc3ccc(OC)cc3)C2)c1C (centres undefined) | -1% | -19%[38.3 µM] | 0% | 11%[46.1 µM] | 2% | 4% | ·
CCCn1c(/C=C/c2ccccc2)nc2ccccc21 | -1% | 7%[38.3 µM] | ? | -7%[46.1 µM] | -5% | ? | ·
COc1cc2nc(SCc3ccc(Cl)cc3Cl)n(Cc3cccs3)c(=N)c2cc1OC | -1% | 12%[38.3 µM] | 5% | -24%[46.1 µM] | -11% | ? | ·
c1ccc(OCc2nnc3sc(-c4cccs4)nn23)cc1 | 0% | -1%[38.3 µM] | 10µM* | -8%[46.1 µM] | -24% | -18% | 9.4µM*
O=C(CC(SCc1ccco1)c1ccc(O)cc1)c1cccs1 (centres undefined) | 0% | 9%[38.3 µM] | 56µM* | -22%[46.1 µM] | -11% | 0% | 7.4µM* | Sfp PPTase gel=i
CC(C)(C)NC(=O)C(c1cccnc1)N(C(=O)c1ccc(Cl)nc1)C1CCCC1 (centres undefined) | 3% | 0% | 3.5µM* | 20% | -24% | 0% | 0% | Sfp PPTase gel=i
c1cncc(-c2nnc(-c3cccnc3)nn2)c1 | 1% | -3%[38.3 µM] | 40µM* | -17%[7.67 µM] | -9% | ? | 15µM*
Cc1ccc(-c2c(=O)n(O)c3ccccc3[n+]2[O-])cc1 | · | · | 11% | · | 1% | · | ·
Cc1ccc(C(=O)CSc2nnc3c4ccccc4nc(Cc4ccccc4)n23)cc1 | -2% | 5% | 8.9µM* | -15% | -4% | -1% | ? | Sfp PPTase gel=i
O=C(CSc1ccccc1)Nc1nnc(COc2ccc(Cl)cc2)s1 | -2% | 1% | 14µM* | 30% | ? | 0% | 5.9µM*
Cc1ccc(C(O)C2=CCCC2=O)cc1 (centres undefined) | 0% | 7% | -1% | · | · | -7% | ·
COc1ccccc1C(=O)Nc1ccnn1C1CCN(CCC(C)c2ccc(C)o2)CC1 (centres undefined) | · | · | 50µM* | · | -1% | · | 19µM*
O=C(c1ccncc1)N1CCC[C@@]2(CCN(C(c3ccccc3)c3ccccc3)C2)C1 | · | 20% | 2% | · | -2% | · | ·
CC(C)(C)N=Cc1c(O)ccc2oc3c(c12)CCCC3 | · | · | -14% | · | 18% | · | ·
Cc1nc(NC2CCCCC2)c2nc(-c3ccccc3)n(CC3CCN(C)CC3)c2n1 | 1% | -8% | 12% | · | · | ? | ·
Cc1nn(CC(=O)N/N=C/c2cccs2)c(C)c1[N+](=O)[O-] | -1% | · | 18% | 8% | -5% | -1% | ·
NC(=O)c1sc2nc(-c3ccco3)ccc2c1N | -1% | ? | 5µM* | 2%[46.1 µM] | -13% | ? | 6.6µM* | Sfp PPTase gel=i
CN(C)C(=O)c1ccc(-c2ccc3ncnc(NC4CCNCC4)c3c2)cc1 | -2% | -2% | 8% | · | -5% | ? | ·
CCC1CC2(C)NC(=O)c3c(sc4c3CC(C)(C)OC4)N2C1=O (centres undefined) | -1% | -11%[38.3 µM] | 16µM* | 2%[46.1 µM] | -6% | ? | 19µM*
c1ccc(-c2nnc(CN3CCCc4ccccc43)o2)cc1 | 5% | 18%[38.3 µM] | 14µM* | -6%[46.1 µM] | -16% | ? | 47µM* | Sfp PPTase gel=?
COC(=O)c1cccnc1SCc1ccccc1 | 2% | 0% | -1% | -4%[46.1 µM] | -10% | 9% | ·
COc1cccc(CNc2cccc3cccnc23)c1O | 0% | 74%[38.3 µM] | 4.5µM* | 22%[46.1 µM] | -4% | -2% | 21µM* | Sfp PPTase gel=i
